Data: PubChem BioAssay (NCI)
“And” between values parts separate entries of the source, which are not always exact repeats. Identical values can stand only once. Compounds without any hit were thinned out: in the full panel of roughly 83,000, 20% have a hit.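 Results are percent growth after 48 hours of single-concentration exposure. 100 means growth as in untreated cells, lower positive values show inhibition; negative values down to -100 show cell death.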 The source made the active and inactive calls. Rule for the calls: active = growth percent below 10; inactive = the rest.

Columns and labels:
Experiment in all cases: NCI-60 one-dose screen, 48 h (100 = growth as untreated, 0 = no growth, -100 = all killed)
Settings in all cases: 10 µM unless noted
SK-MEL-2 melanoma = tested on: SK-MEL-2 melanoma
EKVX NSCLC = tested on: EKVX NSCLC
SN12C renal = tested on: SN12C renal
UO-31 renal = tested on: UO-31 renal
TK-10 renal = tested on: TK-10 renal
ACHN renal = tested on: ACHN renal
CAKI-1 renal = tested on: CAKI-1 renal
A498 renal = tested on: A498 renal
CCRF-CEM leukemia = tested on: CCRF-CEM leukemia
MOLT-4 leukemia = tested on: MOLT-4 leukemia

SMILES	growth (SK-MEL-2 melanoma)	growth (EKVX NSCLC)	growth (SN12C renal)	growth (UO-31 renal)	growth (TK-10 renal)	growth (ACHN renal)	growth (CAKI-1 renal)	growth (A498 renal)	growth (CCRF-CEM leukemia)	growth (MOLT-4 leukemia)
Nc1n[nH]c2cccc(C#Cc3cccc(NC(=O)c4ccc(N5CCOCC5)c(C(F)(F)F)c4)c3)c12	-7.56% (active)	18.4% (inactive)	9.03% (active)	-31.7% (active)	16.5% (inactive)	-0.609% (active)	9.52% (active)	-34.3% (active)	10.5% (inactive)	7.67% (active)
Cn1cc(-c2nc3c(F)cc4[nH]ncc4c3c3c2CCCC3)c(C(F)F)n1	76.7% (inactive)	54.5% (inactive)	66.7% (inactive)	35.8% (inactive)	52.3% (inactive)	44.3% (inactive)	37% (inactive)	33.1% (inactive)	4.61% (active)	7.32% (active)
COc1nc2ccc(C)cc2cc1/C=[N+](\[O-])c1ccccc1	100% (inactive)	77.8% (inactive)	90.1% (inactive)	59.4% (inactive)	116% (inactive)	83.5% (inactive)	82.3% (inactive)	75.6% (inactive)	46.6% (inactive)	82.8% (inactive)
O=C(Nc1ncc(Cc2cccc(C(F)(F)F)c2)s1)c1ccc2c(c1)OCCO2	40.1% (inactive)	30.7% (inactive)	35.3% (inactive)	47.7% (inactive)	44.9% (inactive)	29.8% (inactive)	24.6% (inactive)	-2.08% (active)	17.8% (inactive)	9.32% (active)
O=C(N/N=C/c1ccc(O)cc1O)c1cccc(Nc2ccnc(C(F)(F)F)c2)c1	60.7% (inactive)	28% (inactive)	25% (inactive)	34.7% (inactive)	42.6% (inactive)	30.3% (inactive)	40.3% (inactive)	44.9% (inactive)	6.22% (active)	12.2% (inactive)
O=C1/C(=C/c2ccccc2[N+](=O)[O-])Cc2ccccc21	68.4% (inactive) and 80.5% (inactive)	–	20.3% (inactive) and 48.5% (inactive)	-66.2% (active) and 25.9% (inactive)	-15.6% (active) and 21.2% (inactive)	-23.9% (active) and -43.3% (active)	-10.6% (active) and -9.61% (active)	-18.3% (active) and 14.1% (inactive)	-0.132% (active) and 4.53% (active)	-1.54% (active) and 13.5% (inactive)
COc1ccc2c(c1)c(C(=O)c1nc(-c3cn(C)c4ccccc34)no1)cn2C	101% (inactive)	103% (inactive)	89.5% (inactive)	77.2% (inactive)	–	95.9% (inactive)	94.1% (inactive)	87.7% (inactive)	87.9% (inactive)	94.2% (inactive)
CCOC(=O)c1cnn(-c2ccc(S(N)(=O)=O)cc2)c1N	93.6% (inactive)	101% (inactive)	98% (inactive)	64.8% (inactive)	–	116% (inactive)	150% (inactive)	70.4% (inactive)	85.3% (inactive)	100% (inactive)
COc1cc(-c2nc(SCCC(C)C)nc(Nc3ccc(F)cc3)c2C#N)cc(OC)c1OC	101% (inactive)	85% (inactive)	64.6% (inactive)	64.6% (inactive)	–	34.1% (inactive)	49.6% (inactive)	62.5% (inactive)	91.4% (inactive)	83.4% (inactive)
Cc1nc(Nc2ncc(C(=O)Nc3c(C)cccc3Cl)s2)cc(N2CCN(CCO)CC2)n1	–	41.5% (inactive) and 33.2% (inactive)	24% (inactive) and 18.3% (inactive)	-0.429% (active) and -14.3% (active)	-7.96% (active) and -61.7% (active)	1.96% (active) and -15.4% (active)	-44.3% (active) and -28.7% (active)	-24.2% (active) and -40.1% (active)	77.3% (inactive) and 41.6% (inactive)	66.1% (inactive) and 29.6% (inactive)
O=Nc1ccc(NO)c2ccccc12	103% (inactive) and 59.7% (inactive)	–	103% (inactive) and 60.5% (inactive)	88.7% (inactive) and 65.3% (inactive)	132% (inactive) and 125% (inactive)	97.6% (inactive) and 79.2% (inactive)	83.8% (inactive) and 80.3% (inactive)	74% (inactive) and 102% (inactive)	106% (inactive) and 57.6% (inactive)	108% (inactive) and 74.1% (inactive)
Cc1ccccc1SSc1ccccc1C	24.3% (inactive)	114% (inactive)	84.9% (inactive)	78.4% (inactive)	–	0.0765% (active)	60.5% (inactive)	96.2% (inactive)	79% (inactive)	83.9% (inactive)
COc1ccc(-c2cc(=O)c3c(O)cc(O)cc3o2)cc1	116% (inactive)	103% (inactive)	102% (inactive) and 82% (inactive)	-74.8% (active) and 92.7% (inactive)	–	97.5% (inactive) and 97.2% (inactive)	108% (inactive) and 105% (inactive)	97.5% (inactive)	94.2% (inactive) and 86.6% (inactive)	76.4% (inactive) and 85.6% (inactive)
CCOC(=O)c1ccc(Nc2ncnc3c2cnn3-c2cccc(F)c2)cc1	114% (inactive)	97.5% (inactive)	95% (inactive)	72.1% (inactive)	–	96.5% (inactive)	84.8% (inactive)	99% (inactive)	95.6% (inactive)	–
Nc1ccccc1SC(CC(=O)c1ccccc1)c1ccc([N+](=O)[O-])cc1 (stereo unspecified)	137% (inactive) and 87.4% (inactive)	97.1% (inactive)	94% (inactive) and 92.5% (inactive)	55.1% (inactive) and 39.2% (inactive)	–	99.8% (inactive) and 93.6% (inactive)	70.2% (inactive) and 91.7% (inactive)	94.6% (inactive) and 99.5% (inactive)	69.2% (inactive) and 51.9% (inactive)	82.3% (inactive) and 61.6% (inactive)
O=C1c2cccc3cccc(c23)C(=O)N1N1C(=O)c2cccc3c(N4CCNCC4)ccc(c23)C1=O	101% (inactive)	97.9% (inactive)	89.8% (inactive)	71.6% (inactive)	–	87.8% (inactive)	92.4% (inactive)	75.1% (inactive)	19.5% (inactive)	61.5% (inactive)
O=C(Nc1ccccc1C(=O)N/N=C(\c1ccccc1)c1ccccn1)c1ccccc1	30.2% (inactive)	10.1% (inactive)	25.4% (inactive)	8.85% (active)	–	13.6% (inactive)	16.9% (inactive)	16.5% (inactive)	-2.61% (active)	–
O=C(CCN1CCOCC1)Nc1cccc(-n2cc(-c3ccncc3)c(-c3ccc(Cl)c(O)c3)n2)c1	14.8% (inactive)	55.7% (inactive)	42.8% (inactive)	41.9% (inactive)	–	34.2% (inactive)	38.6% (inactive)	10.9% (inactive)	17.7% (inactive)	28.6% (inactive)
CN1CCN(CCNC(=O)c2cccc(CN3c4cccc5c4C(=Cc4cccnc43)N(C)C5=O)c2)CC1	62% (inactive)	40.8% (inactive)	42.8% (inactive)	14.3% (inactive)	–	23.5% (inactive)	8.78% (active)	30.9% (inactive)	47% (inactive)	47.4% (inactive)
CN1CCN(C(=O)OCc2nc3c(N4CCOCC4)nc(Cl)nc3n2C)CC1	-57.4% (active)	-43.6% (active)	-75.1% (active)	-100% (active)	–	-94.5% (active)	-75.2% (active)	-15.5% (active)	-6.96% (active)	-24.8% (active)
CN1CCN(c2ccc(Nc3ncc(C(N)=O)c(NCCCNC(=O)C4CCC4)n3)cc2)CC1	71.3% (inactive)	99.2% (inactive)	36.3% (inactive)	40.1% (inactive)	–	61.8% (inactive)	35.1% (inactive)	137% (inactive)	14.2% (inactive)	18% (inactive)
CN(C)C(=O)c1cc2cnc(Nc3ccc(-c4csc5c(=S)cc(N6CCOCC6)oc45)cc3)nc2n1C1CCCC1	-24.6% (active)	12.1% (inactive)	7.93% (active)	-4.43% (active)	–	6.64% (active)	11.7% (inactive)	-38.2% (active)	1.8% (active)	2.85% (active)
Cc1ccc(NC(=O)c2ccc(CN3CCN(C)CC3)cc2)cc1Nc1nccc(-c2cccnc2)n1	–	84.3% (inactive) and 90.9% (inactive)	94% (inactive) and 83.7% (inactive)	92.4% (inactive) and 77.6% (inactive)	110% (inactive) and 74.9% (inactive)	101% (inactive) and 82.7% (inactive)	100% (inactive) and 102% (inactive)	86.3% (inactive) and 82.5% (inactive)	93.4% (inactive) and 49.7% (inactive)	82% (inactive) and 45.1% (inactive)
N#Cc1ccccc1-c1ccc(Cn2c(-c3cscn3)nc3c(Cl)cccc32)cc1	75.9% (inactive)	76.9% (inactive)	91.2% (inactive)	46% (inactive)	–	80.8% (inactive)	70.9% (inactive)	74.8% (inactive)	65.8% (inactive)	48.2% (inactive)
COc1ccc(/C=C(\C#N)c2cc3ccccc3[nH]2)cc1	26.2% (inactive)	45.3% (inactive)	42.2% (inactive)	46.9% (inactive)	–	56.5% (inactive)	33.9% (inactive)	32.1% (inactive)	13.5% (inactive)	–
COc1cc(/C=C2\C(=O)N(CCCCn3c4ccccc4c(=O)c4ccccc43)c3ccccc32)cc(OC)c1O	26.5% (inactive)	74% (inactive)	71.1% (inactive)	49.5% (inactive)	–	63.3% (inactive)	52% (inactive)	75.5% (inactive)	15.9% (inactive)	29% (inactive)
